Records with an inconclusive call do not appear. Some structures have more than one record in an assay (separate samples or runs), and their calls can disagree. Activity calls are given as the source filed them. The calls were made as follows, unless noted: active = hit-call score of the fitted dose curve at least 0.9, where 1 is the maximum; inconclusive = response in the unintended direction; inactive = score below 0.9.
Assays:
[1] = biological target: Steroid hormone receptor ERR1 (Homo sapiens) (UniProt P11474); test: ATG_ERRa_TRANS: Attagene TRANS-FACTORIAL HepG2 Assay for human Estrogen-Related Receptor alpha (ERRa) (AID 2282971); conditions: HepG2 Attagene TRANS reporter, ERRa transactivation
Steroid hormone receptor ERR1 (Homo sapiens), sequence (P11474 whole entry, looked up, the tested form may be a part): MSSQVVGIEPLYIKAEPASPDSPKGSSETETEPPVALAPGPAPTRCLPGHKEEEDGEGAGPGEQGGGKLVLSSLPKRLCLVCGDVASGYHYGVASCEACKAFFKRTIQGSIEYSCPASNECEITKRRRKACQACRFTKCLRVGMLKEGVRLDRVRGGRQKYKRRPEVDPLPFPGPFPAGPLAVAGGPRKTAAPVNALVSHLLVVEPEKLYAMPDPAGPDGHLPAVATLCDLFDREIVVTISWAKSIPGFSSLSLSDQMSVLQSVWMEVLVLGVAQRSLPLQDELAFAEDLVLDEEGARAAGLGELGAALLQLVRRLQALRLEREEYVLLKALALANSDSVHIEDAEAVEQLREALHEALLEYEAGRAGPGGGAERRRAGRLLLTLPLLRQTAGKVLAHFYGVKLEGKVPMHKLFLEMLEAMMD
How it was run: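 HepG2 cells transiently transfected with multiplexed GAL4-UAS reporter units reading chimeric ERRa-Gal4 activity; 24 h compound exposure. Reporter mRNA measured by RT-PCR, 6-FAM labelling, HpaI digest and capillary electrophoresis; gain of signal fitted versus DMSO baseline.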

[2] = CCTE_Harrill_HTTr_Apoptosis_MCF7: CCTE's 6-hour Apoptosis Assessment for the High-Throughput Transcriptomics (HTTr) Platform, in MCF-7 cells cultured in DMEM + 10% fetal bovine serum, Harrill Lab (AID 2284011; active = hit-call score of the fitted dose curve at least 0.9, where 1 is the maximum; inactive = score below 0.9)
How it was run: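 MCF-7 cells in DMEM + 10% fetal bovine serum were exposed to chemicals for 6 hours over an eight-point dilution series. Caspase-3/7 activation was imaged by high content imaging with CellEvent Caspase 3/7 Green; bidirectional fitting used DMSO as baseline.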

[3] = biological target: Glucocorticoid receptor (Homo sapiens) (UniProt P04150); test: ATG_GR_TRANS: Attagene TRANS-FACTORIAL HepG2 Assay for human Glucocorticoid Receptor (GR) (AID 2282978); conditions: HepG2 Attagene TRANS GR reporter, mRNA transcription;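 also: activators score as hits since higher reporter transcript over DMSO is fitted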
Glucocorticoid receptor (Homo sapiens), sequence (P04150 whole entry, looked up, the tested form may be a part): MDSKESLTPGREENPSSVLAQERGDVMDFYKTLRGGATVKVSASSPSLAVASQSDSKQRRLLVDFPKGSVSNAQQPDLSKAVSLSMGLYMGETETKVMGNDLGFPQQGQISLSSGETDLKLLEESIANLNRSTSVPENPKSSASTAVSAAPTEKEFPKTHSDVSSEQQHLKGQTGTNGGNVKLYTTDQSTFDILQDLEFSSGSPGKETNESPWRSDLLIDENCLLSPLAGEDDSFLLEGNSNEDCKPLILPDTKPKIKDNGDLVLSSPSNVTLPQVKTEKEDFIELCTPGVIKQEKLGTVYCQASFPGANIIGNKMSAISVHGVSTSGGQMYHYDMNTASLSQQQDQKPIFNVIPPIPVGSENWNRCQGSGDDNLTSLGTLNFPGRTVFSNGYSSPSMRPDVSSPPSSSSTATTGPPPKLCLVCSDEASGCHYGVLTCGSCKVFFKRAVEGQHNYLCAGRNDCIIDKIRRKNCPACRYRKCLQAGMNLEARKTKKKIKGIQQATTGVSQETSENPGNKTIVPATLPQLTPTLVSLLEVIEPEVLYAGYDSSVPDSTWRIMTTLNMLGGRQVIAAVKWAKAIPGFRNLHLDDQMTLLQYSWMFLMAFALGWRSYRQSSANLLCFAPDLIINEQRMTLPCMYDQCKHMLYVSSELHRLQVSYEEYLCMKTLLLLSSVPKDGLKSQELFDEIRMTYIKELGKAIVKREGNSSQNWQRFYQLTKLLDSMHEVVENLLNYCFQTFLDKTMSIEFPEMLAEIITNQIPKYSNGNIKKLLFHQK
How it was run: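 Reporter transcript levels, detected by fluorescence after RT-PCR and capillary electrophoresis, served as the endpoint. HepG2 cells bearing transfected GAL4-UAS reporters responsive to NR-GAL4 chimeras were incubated with compound 24 h; DMSO defined baseline.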

[4] = biological target: human Retinoid X Receptor beta (RXRb), RXRB (gene 6257) (UniProt P28702); test: ATG_RXRb_TRANS: Attagene TRANS-FACTORIAL HepG2 Assay for human Retinoid X Receptor beta (RXRb) (AID 2283013)
human Retinoid X Receptor beta (RXRb), RXRB (gene 6257), sequence (P28702 whole entry, looked up, the tested form may be a part): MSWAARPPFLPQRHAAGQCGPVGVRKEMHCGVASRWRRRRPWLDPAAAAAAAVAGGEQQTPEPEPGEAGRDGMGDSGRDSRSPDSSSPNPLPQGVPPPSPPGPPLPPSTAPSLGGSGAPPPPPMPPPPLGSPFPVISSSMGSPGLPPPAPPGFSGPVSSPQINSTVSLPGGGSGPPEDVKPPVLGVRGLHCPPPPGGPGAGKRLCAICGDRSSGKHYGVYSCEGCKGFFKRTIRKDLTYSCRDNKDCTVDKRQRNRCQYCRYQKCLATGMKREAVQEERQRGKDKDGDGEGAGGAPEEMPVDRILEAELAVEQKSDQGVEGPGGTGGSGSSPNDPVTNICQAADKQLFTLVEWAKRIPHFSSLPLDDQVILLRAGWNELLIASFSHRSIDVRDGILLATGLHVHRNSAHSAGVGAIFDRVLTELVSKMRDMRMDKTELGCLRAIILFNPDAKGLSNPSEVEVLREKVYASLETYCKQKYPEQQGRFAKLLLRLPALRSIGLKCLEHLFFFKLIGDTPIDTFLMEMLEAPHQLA
How it was run: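 Chimeric receptor-Gal4 activity was assessed in transiently transfected human HepG2 cells after 24 h exposure. Transcripts from GAL4-UAS reporters were quantified by fluorescent RT-PCR and capillary electrophoresis, with DMSO as negative control and baseline.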

[5] = biological target: Retinoic acid receptor RXR-alpha (Homo sapiens) (UniProt P19793); test: OT_NURR1_NURR1RXRa_1440: Odyssey Thera (OT) 24-hour HEK293T Protein Complementation Assay for Nurr1/retinoid X receptor (RXR) (AID 2283386)
Retinoic acid receptor RXR-alpha (Homo sapiens), sequence (P19793 whole entry, looked up, the tested form may be a part): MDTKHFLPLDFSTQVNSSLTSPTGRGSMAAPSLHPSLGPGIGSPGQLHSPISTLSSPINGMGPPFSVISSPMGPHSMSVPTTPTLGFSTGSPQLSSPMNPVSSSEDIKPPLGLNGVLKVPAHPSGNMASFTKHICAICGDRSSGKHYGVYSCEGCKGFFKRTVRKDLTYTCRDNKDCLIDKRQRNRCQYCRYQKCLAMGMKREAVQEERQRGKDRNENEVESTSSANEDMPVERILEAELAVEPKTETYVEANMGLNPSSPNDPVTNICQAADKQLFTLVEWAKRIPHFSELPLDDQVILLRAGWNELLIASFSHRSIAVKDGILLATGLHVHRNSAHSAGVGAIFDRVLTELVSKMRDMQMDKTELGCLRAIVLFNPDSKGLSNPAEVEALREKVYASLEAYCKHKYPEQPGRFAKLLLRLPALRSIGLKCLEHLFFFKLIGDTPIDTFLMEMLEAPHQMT
How it was run: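 Steps: fragment-tagged Nurr1 and RXRα expressed in HEK293T; compounds added; after 24 h, complemented reporter quantified by fluorescence intensity; signal increase over DMSO fitted as the single endpoint.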

[6] = biological target: Peroxisome proliferator-activated receptor gamma (Homo sapiens) (UniProt P37231); test: OT_PPARg_PPARgSRC1_0480: Odyssey Thera (OT) 8-hour Protein-Complementation Assay for Peroxisome Proliferator-activated Receptor Gamma / SRC-1 Co-activator (AID 2283387)
Peroxisome proliferator-activated receptor gamma (Homo sapiens), sequence (P37231 whole entry, looked up, the tested form may be a part): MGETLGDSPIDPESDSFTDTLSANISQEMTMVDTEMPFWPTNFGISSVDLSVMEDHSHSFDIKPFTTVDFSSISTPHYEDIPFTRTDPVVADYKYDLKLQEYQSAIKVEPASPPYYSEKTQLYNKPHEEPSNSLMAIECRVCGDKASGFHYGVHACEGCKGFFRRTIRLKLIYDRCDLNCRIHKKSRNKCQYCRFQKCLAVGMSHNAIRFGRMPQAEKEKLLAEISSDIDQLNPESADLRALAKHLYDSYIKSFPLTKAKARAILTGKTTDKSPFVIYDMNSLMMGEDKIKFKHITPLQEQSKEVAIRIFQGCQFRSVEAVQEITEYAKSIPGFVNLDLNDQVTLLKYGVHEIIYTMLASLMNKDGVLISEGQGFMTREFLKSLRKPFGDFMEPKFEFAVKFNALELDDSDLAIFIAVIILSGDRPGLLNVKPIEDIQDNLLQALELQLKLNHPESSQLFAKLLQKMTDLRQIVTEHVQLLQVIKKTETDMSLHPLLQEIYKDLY
How it was run: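 Protein-fragment complementation of split Venus YFP reports PPARg/SRC-1 interaction in HEK293T (transfected 48 h before treatment), exposed 8 h. Readout: N/C fluorescence ratio at 488 nm from imaging, Draq5 for segmentation, positive fit relative to DMSO.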

[7] = biological target: Peroxisome proliferator-activated receptor gamma (Homo sapiens) (UniProt P37231); test: OT_PPARg_PPARgSRC1_1440: Odyssey Thera (OT) 24-hour Protein-Complementation Assay for Peroxisome Proliferator-activated Receptor Gamma/ SRC-1 Co-activator (AID 2283388)
How it was run: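 HEK293T cells transiently transfected with PPARg and SRC-1 fused via (Gly4Ser)2 linker to split Venus YFP fragments (IFP1/IFP2) were dosed 24 h; fixed, Draq5-stained, imaged at 488/635 nm; nuclear/cytoplasmic fluorescence ratio scored versus DMSO baseline, gain-of-signal.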

[8] = ACEA_AR_agonist_AUC_viability: ACEA Biosciences xCELLigence Real-Time Cell Analysis on Androgen Receptor Agonism for Viability (AID 2283775);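 as to AC50: viability read 80 hours after compound addition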
How it was run: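 22Rv1 cells; impedance growth kinetics; 8-pt 1:4 dilutions from 100 uM top final, ≤0.5% DMSO; n = 2; 80 h read; AUC viability, loss-of-signal vs DMSO.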

[9] = ACEA_AR_antagonist_AUC_viability: ACEA Biosciences xCELLigence Real-Time Cell Analysis on Androgen Receptor Antagonism for Viability (AID 2283776);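 also: 22Rv1 human prostate cancer cells growing on impedance electrode plates; area under impedance growth curve at 80 h after dosing as viability; hits lower the growth signal relative to DMSO meaning cytotoxicity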
How it was run: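 Impedance read-out (RT-CES): area under growth curve at 80 h post-dose, loss of signal scored vs DMSO baseline. 22Rv1 cells; 8-pt 1:4 series, top 100 uM final, ≤0.5% DMSO; biological duplicate.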

[10] = read-out: Intercellular Adhesion Molecule 1 (ICAM1), ICAM1 (gene 3383); test: BSK_3C_ICAM1: BioMAP Diversity Plus: 3C Assay for Intercellular Adhesion Molecule 1 (ICAM1) Biomarker Activity (AID 2283003; active = hit-call score of the fitted dose curve at least 0.9, where 1 is the maximum; inactive = score below 0.9); conditions: primary human endothelial cells (HUVEC); actives raise or lower the signal
How it was run: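 Chemicals are dosed onto primary human umbilical vein endothelium (3C system). After 24 h, ICAM-1 is measured by ELISA, and responses are fitted bidirectionally relative to DMSO.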

[11] = read-out: Monokine induced gamma interferon (MIG), CXCL9 (gene 4283); test: BSK_3C_MIG: BioMAP Diversity Plus: 3C Assay for Monokine induced gamma interferon (MIG) Biomarker Activity (AID 2283021; active = hit-call score of the fitted dose curve at least 0.9, where 1 is the maximum; inactive = score below 0.9); conditions: primary human endothelial cells (HUVEC); actives raise or lower the signal
How it was run: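 Endothelial primary cells (human umbilical vein) are dosed with test chemical in the 3C system. MIG levels are measured by ELISA at 24 h and fitted in both directions relative to DMSO.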

[12] = biological target: Nuclear receptor subfamily 4 group A member 2 (Homo sapiens) (UniProt P43354); test: ATG_NURR1_TRANS: Attagene TRANS-FACTORIAL HepG2 Assay for human Nuclear Receptor Related Protein 1 (NURR1) (AID 2282985); conditions: HepG2 Attagene TRANS reporter, mRNA readout
Nuclear receptor subfamily 4 group A member 2 (Homo sapiens), sequence (P43354 whole entry, looked up, the tested form may be a part): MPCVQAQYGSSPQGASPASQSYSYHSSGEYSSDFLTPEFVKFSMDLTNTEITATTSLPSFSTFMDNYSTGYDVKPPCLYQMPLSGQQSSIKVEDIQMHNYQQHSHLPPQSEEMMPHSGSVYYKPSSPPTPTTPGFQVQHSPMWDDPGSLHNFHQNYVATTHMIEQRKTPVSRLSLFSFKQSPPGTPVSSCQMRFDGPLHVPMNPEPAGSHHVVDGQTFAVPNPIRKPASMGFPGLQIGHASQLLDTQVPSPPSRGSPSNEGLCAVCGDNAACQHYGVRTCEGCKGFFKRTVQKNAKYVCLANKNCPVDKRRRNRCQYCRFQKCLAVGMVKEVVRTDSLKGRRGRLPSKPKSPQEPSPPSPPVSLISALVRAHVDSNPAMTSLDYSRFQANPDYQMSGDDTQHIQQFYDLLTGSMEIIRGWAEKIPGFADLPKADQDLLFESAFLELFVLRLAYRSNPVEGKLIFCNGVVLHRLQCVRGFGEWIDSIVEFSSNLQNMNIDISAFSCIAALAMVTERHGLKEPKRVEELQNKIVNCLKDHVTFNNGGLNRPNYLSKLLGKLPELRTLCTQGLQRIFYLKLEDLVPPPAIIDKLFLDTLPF
How it was run: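 Chimeric NR-Gal4 fusion activity measured in HepG2 after 24 h treatment. Reporter transcripts detected by RT-PCR and capillary electrophoresis fluorescence; positive-direction curve fitting against DMSO.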

[13] = ACEA_ER_AUC_viability: ACEA Biosciences xCELLigence Real-Time Cell Analysis on Estrogen Receptor Agonism for Viability (AID 2283782);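 also: hit means loss of impedance signal meaning reduced cell growth or viability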
How it was run: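 Continuous-exposure impedance cell analysis uses T-47D cells in charcoal-stripped serum, eight 1:4 dilutions topping at 100 uM final, biological duplicate. Area under the growth curve at 80 h is fitted against DMSO baseline.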

[14] = CCTE_Harrill_HTTr_CellCount_MCF7: CCTE's Cell Proliferation Assessment for the High-Throughput Transcriptomics (HTTr) Platform, Harrill Lab (AID 2284012);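 also: cells exposed to compound for six hours; intended direction is loss of nuclei count meaning fewer cells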
How it was run: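 Cell count served as viability reporter: loss of Hoechst-stained nuclei, counted by high content imaging, marks decreased growth or survival. Exposure was 6 h in MCF-7 cells across eight concentrations, with DMSO as baseline.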

[15] = biological target: human Phosphatase and Tensin Homolog (PTEN), PTEN (gene 5728) (UniProt P60484); test: NVS_ENZ_hPTEN: NovaScreen (NVS) Enzymatic Assay for human Phosphatase and Tensin Homolog (PTEN) (AID 2283203)
human Phosphatase and Tensin Homolog (PTEN), PTEN (gene 5728), sequence (P60484 whole entry, looked up): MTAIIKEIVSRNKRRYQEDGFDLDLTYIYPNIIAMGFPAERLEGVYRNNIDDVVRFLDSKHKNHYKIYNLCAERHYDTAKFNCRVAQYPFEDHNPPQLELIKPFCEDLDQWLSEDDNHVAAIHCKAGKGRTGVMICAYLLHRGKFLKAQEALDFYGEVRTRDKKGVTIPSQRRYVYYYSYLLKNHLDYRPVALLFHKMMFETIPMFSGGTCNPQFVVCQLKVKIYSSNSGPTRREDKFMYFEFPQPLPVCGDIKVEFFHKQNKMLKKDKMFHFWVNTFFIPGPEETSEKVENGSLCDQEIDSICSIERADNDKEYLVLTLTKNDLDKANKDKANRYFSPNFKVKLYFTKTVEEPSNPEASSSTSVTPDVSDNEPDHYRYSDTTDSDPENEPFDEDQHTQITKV
How it was run: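 Loss of fluorescent product signal after mobility-shift separation reports PTEN activity, recombinant human enzyme, 1 h after compound addition. Single 25 uM duplicate screen, then concentration-response on actives; DMSO baseline.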

[16] = biological target: rat CYP1A2, Cyp1a2 (gene 24297) (UniProt P04799); test: NVS_ADME_rCYP1A2: NovaScreen (NVS) CYP450-related Enzyme Activity (ADME) Assay for rat CYP1A2 (AID 2283115)
rat CYP1A2, Cyp1a2 (gene 24297), sequence (P04799 whole entry, looked up): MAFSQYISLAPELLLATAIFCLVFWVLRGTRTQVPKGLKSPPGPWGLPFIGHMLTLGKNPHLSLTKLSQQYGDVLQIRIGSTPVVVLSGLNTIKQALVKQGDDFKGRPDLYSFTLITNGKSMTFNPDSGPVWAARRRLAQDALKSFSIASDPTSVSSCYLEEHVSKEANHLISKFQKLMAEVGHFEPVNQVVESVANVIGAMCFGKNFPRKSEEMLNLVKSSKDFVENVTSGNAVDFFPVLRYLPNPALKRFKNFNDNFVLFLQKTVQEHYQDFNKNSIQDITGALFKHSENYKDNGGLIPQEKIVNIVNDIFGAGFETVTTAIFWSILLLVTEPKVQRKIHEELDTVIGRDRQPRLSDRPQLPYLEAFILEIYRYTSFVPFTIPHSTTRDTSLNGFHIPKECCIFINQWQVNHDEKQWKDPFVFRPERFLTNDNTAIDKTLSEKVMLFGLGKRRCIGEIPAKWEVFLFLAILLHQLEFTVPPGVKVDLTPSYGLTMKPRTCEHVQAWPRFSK
How it was run: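 Primary testing ran in duplicate at 10 uM, with actives re-tested across concentration series. Fluorescence intensity from substrate turnover by recombinant protein, measured 1 hour post-dosing, with signal loss scored against acetonitrile vehicle.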

[17] = tested on: rat Monoamine Oxidase, MAO-A, Peripheral (MAOAP), gene 29253; test: NVS_ENZ_rMAOAP: NovaScreen (NVS) Enzymatic Assay for rat Monoamine Oxidase, MAO-A, Peripheral (MAOAP) (AID 2283237)
How it was run: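 Scintillation counting tracked MAO-A activity in a cell-free rat liver mitochondrial membrane prep, read 1.17 hours after compound addition. Single-point duplicate testing at 25 uM preceded concentration-response follow-up; activity was fitted relative to DMSO.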

In the case of `CCOC(=O)N(C)N=O`, the outcome [1] is reported as “inactive” and the outcome [2] is reported as “inactive”.
For `CCCC=NO`, the outcome [3] was “inactive”, the outcome [4] was “inactive” and the outcome [5] was “inactive”. The outcome [6] was “inactive”, the outcome [7] was “inactive” and the outcome [8] was “inactive”. For the same molecule, the outcome [9] was “inactive”.
For `C=CCN(CC=C)C(=O)C(Cl)Cl`, the outcome [3] was “inactive”, the outcome [10] was “inactive” and the outcome [11] was “inactive”. The outcome [5] was “inactive”, the outcome [6] was “inactive” and the outcome [7] was “inactive”. For the same molecule, the outcome [8] was “inactive”.
For `O=c1c2ccccc2c(=O)c2c1cc(Cl)c1[nH]c3c([nH]c12)c(Cl)cc1c(=O)c2ccccc2c(=O)c13`, the outcome [12] was “inactive”, the outcome [10] was “inactive” and the outcome [11] was “inactive”. For the same molecule, the AC50 [13] was 6.28 µM (active).
With `COc1ncc(F)c2nc(S(=O)(=O)Nc3c(F)cccc3F)nn12` the outcome [3] was “inactive”, the outcome [12] was “inactive” and the outcome [2] was “inactive”. For the same molecule, the outcome [14] was “inactive”.
With `SCc1ccco1` the outcome [12] was “inactive”, the outcome [4] was “inactive” and the AC50 [15] was 25 µM (active).
For `Cc1ncc(C[n+]2csc(CCO)c2C)c(N)n1`, the outcome [12] was “inactive” and the outcome [13] was “inactive”.
With `CC(C)(Cl)Cl` the outcome [5] was “inactive”, the outcome [6] was “inactive” and the outcome [7] was “inactive”. The outcome [8] was “inactive”, the AC50 [9] was 0.413 µM (active) and the outcome [2] was “inactive”. For the same molecule, the outcome [14] was “inactive”.
With `CC(C)[C@@H](C(=O)O[C@@H](C#N)c1cccc(Oc2ccccc2)c1)c1ccc(Cl)cc1` the outcome [6] was “inactive”, the outcome [7] was “inactive” and the AC50 [8] was 41.6 µM (active). For the same molecule, the outcome [8] was “inactive”, the AC50 [9] was 50 µM (active) and the outcome [9] was “inactive”. The outcome [2] was “inactive” and the outcome [14] was “inactive”.
With `CCCCOCCOCCOCc1cc2c(cc1CCC)OCO2` the outcome [16] was “inactive”.
In the case of `CO[Si](CCC1CCC2OC2C1)(OC)OC` (stereo not drawn), the outcome [16] is reported as “inactive”.
In the case of `COc1ccc(C(=O)/C(Br)=C\C(=O)O)cc1`, the outcome [16] is reported as “inactive”.
In the case of `CN(C)C(=O)Nc1ccc(Cl)c(Cl)c1`, the outcome [16] is reported as “inactive”.
In the case of `c1cc[nH]c1`, the outcome [16] is reported as “inactive”.
In the case of `CC(C)(c1ccc(O)cc1)c1ccc(O)cc1`, the outcome [15] is reported as “inactive” and the outcome [17] is reported as “inactive”.
With `CCC(C)c1cc([N+](=O)[O-])cc([N+](=O)[O-])c1OC(=O)OC(C)C` (stereo not drawn) the outcome [16] was “inactive”.
In the case of `O=c1c(-c2ccc(O)cc2)coc2cc(O)cc(O)c12`, the AC50 [17] is reported as 3.49 µM (active).
